Screens: PubChem, several laboratories
A selection: hits, their analogues and other compounds. The true share with any hit is near 22%.
E-sel TNF inh = blocks E-selectin expression induced by TNF alpha; HUVEC TNFa-induced E-selectin immunofluorescence, high content; inhibition, % at 2 µM; 120,000 tested, 0.71% active;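 active = inhibition above the batch mean plus 3 SD, and confirmed as a hit on visual image review, cut at about 43% in these data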;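 also: 0% = TNF-stimulated DMSO wells and 100% = unstimulated control wells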
F-actin modifier = cytoskeleton assembly modification. HUVEC TNFa F-actin phalloidin imaging, high content. inhibition, % at 2 µM. 91,000 tested, 0.18% active;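 active = inhibition above the batch mean plus 3 SD and confirmed as a hit by visual image inspection, cut at about 30% in these data, passing the limit was not always enough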
CYP2C19 inhib = human CYP2C19 inhibition | 96,000 tested, 21% active | inhibition, % at 5 µM | CYP2C19 Supersomes, luciferin-H EGE luminescence, 30 min | P33261;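 active = CYP2C19 inhibition above a set limit at 5 µM in the primary screen, cut at about 50% in these data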;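 also: plate controls were negative control wells for no effect and 2.5 mM tranylcypromine positive control for full effect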
Target sequence (P33261 whole entry, looked up): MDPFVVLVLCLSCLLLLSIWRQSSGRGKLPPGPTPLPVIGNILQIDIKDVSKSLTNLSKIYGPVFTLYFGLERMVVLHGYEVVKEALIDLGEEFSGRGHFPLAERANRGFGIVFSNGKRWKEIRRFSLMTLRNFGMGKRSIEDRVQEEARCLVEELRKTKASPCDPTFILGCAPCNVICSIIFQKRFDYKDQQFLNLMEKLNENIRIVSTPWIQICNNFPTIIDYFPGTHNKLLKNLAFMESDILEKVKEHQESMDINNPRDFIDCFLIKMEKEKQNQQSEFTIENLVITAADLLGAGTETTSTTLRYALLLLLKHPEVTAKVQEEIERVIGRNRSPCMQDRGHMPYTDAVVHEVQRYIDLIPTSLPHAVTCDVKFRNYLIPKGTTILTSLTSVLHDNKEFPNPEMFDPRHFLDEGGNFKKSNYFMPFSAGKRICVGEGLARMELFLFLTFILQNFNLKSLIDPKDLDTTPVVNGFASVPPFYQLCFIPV
CYP2C9 act = activators of human CYP2C9. P11712. recombinant CYP2C9, luciferin-H conversion, luminescence; hits give high values; factor 1 = untreated enzyme, 0 = blocked. activation factor at 5 µM. 96,000 tested, 1.4% active;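 active = activation factor of 2 or more for CYP2C9 at a 5 µM dose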;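 also: 0 = sulfaphenazole-blocked wells and 1 = vehicle-only wells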
CYP2C9 inh = blocks human cytochrome P450 2C9 | P11712 | CYP2C9 Supersomes, luciferin-H conversion, luminescence | inhibition, % at 5 µM | 96,000 tested, 20% active | AID 777;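 active = blocking of liver enzyme CYP2C9 beyond about 50% at 5 µM, limit read from the data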
CYP2C19 activ = activators of human cytochrome P450 2C19; 96,000 tested, under 10 active; activation factor at 5 µM; recombinant CYP2C19, luciferin-H EGE luminescence; hits give high values; 0 = fully inhibited enzyme, 1 = untreated enzyme; P33261;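 active = activation factor of at least 2 at 5 µM in the primary screen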;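 also: 0 = wells with 2.5 mM tranylcypromine and 1 = vehicle-only wells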
Numbers without * were called inactive; / = no result shown.

SMILES	E-sel TNF inh	F-actin modifier	CYP2C19 inhib	CYP2C9 act	CYP2C9 inh	CYP2C19 activ
Cc1ccc(-c2nnn(CC(=O)N(c3ccccc3)C(C(=O)NCC3CCCO3)c3ccc(Cl)cc3)n2)cc1 (stereo not given)	-12	-5	62*	0.1	88*	0.4
CC(C)Oc1cccc(-c2cc(C(=O)N3CCN(S(C)(=O)=O)CC3)c3ccccc3n2)c1	-1	-14	-5	0.9	12	1.1
CCOc1ccc(N(CC(=O)O)S(=O)(=O)c2ccc(OC)c(OC)c2)cc1	/	-9	5	0.9	7	1
Cc1ccc(NC(=O)CN2CCCN(S(=O)(=O)c3ccc(Br)s3)CC2)cc1	20	/	91*	0.7	31	0.1
Cc1cc2c(cc1C)/C(=C\C(N)=O)NC(C)(C)C2	/	/	-14	1	0	1.1
CC1=C(C(=O)OC(C)C)C(c2c(O)ccc3ccccc23)NC(=O)N1 (stereo not given)	9	-7	86*	0.9	6	0.1
COc1ccc(C(C)=O)cc1COC(=O)c1cccc(N(C)C)c1	-13	/	72*	0.2	79*	0.3
Cc1ccccc1OCc1nc(-c2ccc(NC(=O)c3ccco3)cc2)no1	-17	0	/	/	/	/
Cc1nc(N2CCN(Cc3ccccc3)CC2)c(C#N)c2c1COC(C)(C)C2	0	22	/	/	/	/
O=C(CCSc1nnc(-c2ccncc2)o1)Nc1ccccc1	-15	4	86*	0.2	85*	0.1
CCOCCCNC(=O)C1CCN(S(=O)(=O)c2ccc(C)cc2)CC1	15	-15	/	/	/	/
c1ccc(Cn2nnc(-c3ccccc3)n2)cc1	-9	-25	/	/	/	/
CNCc1ccccc1Sc1cc(O)ccc1O	10	/	/	/	/	/
COCCn1nnnc1SCC(=O)NCc1ccc2c(c1)OCO2	-19	/	/	/	/	/
O=c1cc(O)c(-c2cccc(Cl)c2)c(Cl)[nH]1	6	/	-2	0.8	15	1
Cc1cccc(N2CCN(S(=O)(=O)c3cccc4nonc34)CC2C)c1 (stereo not given)	-4	/	/	/	/	/
Cc1ccc2c(N)c(C(=O)N(c3ccccc3)c3ccccc3)sc2n1	-43	18	/	/	/	/
COC(=O)c1ccccc1NC(=S)NC(NC(=O)c1ccco1)C(Cl)(Cl)Cl (stereo not given)	13	-25	42	0.1	88*	0.6
CC(=O)c1cccc(N(C(=O)c2ccccn2)C(C(=O)NC2CCCCC2)c2cccs2)c1 (stereo not given)	24	22	-1	0.9	8	1
CCCCOc1ccc(C(=O)Nn2cnnc2)cc1	-8	10	93*	0.1	93*	0.1
CCCCC(CC)CNC(=O)c1[nH]c(C)c(C(C)=O)c1C (stereo not given)	/	10	63*	0.2	75*	0.4
CC(C)NC(=O)C1CCN(C(=O)N(C)C)CC1	-2	/	-10	1	-4	1.1
O=C(CN(c1ccc(F)cc1)S(=O)(=O)c1ccc2c(c1)OCCO2)NCc1ccccn1	-7	1	95*	0.4	64*	0
Cc1nccn1CC(O)Cn1c2ccccc2c2ccccc21 (stereo not given)	-36	12	/	/	/	/
COCCOC(=O)C1=C(C)NC(SCC(=O)NC(C)(C)C)=C(C#N)C1c1ccco1 (stereo not given)	/	16	82*	0.1	86*	0.2
SMILES	E-sel TNF inh	F-actin modifier	CYP2C19 inhib	CYP2C9 act	CYP2C9 inh	CYP2C19 activ
CCOc1ccc(C)cc1S(=O)(=O)Nc1cccnc1	5	-19	/	/	/	/
Cc1c(C#N)c2ccccc2n1CC(=O)N1CCCc2ccccc21	5	6	32	0.1	92*	0.7
CCN=C1SC(CC(=O)Nc2sc3c(c2C#N)CCCC3)C(=O)N1CC (stereo not given)	/	-20	20	0.5	53*	0.8
O=C1C(Cl)=C(NC2CCCCC2)C(=O)N1Cc1ccccc1	-19	/	/	/	/	/
CCOc1ccc(NC(=O)CSC(N)=O)cc1	-40	/	17	0.7	30	0.8
CNC(=S)N(CCc1c(C)[nH]c2ccc(C)cc12)Cc1cccs1	-17	/	/	/	/	/
Cc1ccc(CNC(=O)c2cn(C3CCCCC3)c(=O)c3c2c2ccccc2n3C)o1	-3	12	24	0.6	39	0.8
Cc1ccc(S(=O)(=O)Nc2cc(Cl)c(O)cc2C)cc1	-66	-7	98*	2.3*	-127	0
CCC1(C)CC(CCNS(=O)(=O)c2ccc(C)cc2)(c2ccc(C)cc2)CCO1 (stereo not given)	-10	-6	69*	0.5	53*	0.3
O=S(=O)(NCc1cn2ccccc2n1)c1cc(F)ccc1F	-6	25	/	/	/	/
COC(=O)/C(=C\Nc1ccc(Cl)cc1Cl)NC(=O)c1ccc(Cl)cc1Cl	/	-2	-8	0.8	18	1.1
CC(NC(=O)C1(S(=O)(=O)c2ccc(Cl)cc2)CC1)c1ccccc1 (stereo not given)	4	/	/	/	/	/
O=C1C(=O)N(Cc2cccnc2)C(c2ccccn2)/C1=C(/O)c1ccc(F)cc1 (stereo not given)	/	8	-7	0.3	71*	1.1
COc1ccc(C(C)=O)cc1COC(=O)c1ccc(S(=O)(=O)N2CCOCC2)cc1	-2	/	51*	0.1	94*	0.5
Cc1c(NC(=S)NC(NC(=O)CC(C)C)C(Cl)(Cl)Cl)c(=O)n(-c2ccccc2)n1C (stereo not given)	-2	/	/	/	/	/
COc1ccc2c(c1)C(C1C(=O)CCCC1=O)c1ccccc1O2 (stereo not given)	13	-12	3	0.4	64*	1
CC1=CC(C)(C)NC(=S)N1c1ccc2ccccc2c1	5	-18	35	0.8	16	0.6
C=CCn1c(SCC(=O)Nc2ncc(Cc3cc(Cl)ccc3Cl)s2)nnc1-c1ccncc1	4	-25	56*	0.8	17	0.4
O=C1CC(N2CCOCC2)C(=O)N1c1ccccc1Cl (stereo not given)	-11	-7	9	1.1	-8	0.9
CCOc1ccc(N(CC(=O)N2CCc3ccccc32)S(=O)(=O)c2c(C)noc2C)cc1	24	-2	16	0.8	19	0.8
CCOc1cc(C)c(S(=O)(=O)N2CCCC2)cc1C	-14	-2	/	/	/	/
Cn1c(SCc2nc3ccccc3[nH]2)nnc1-c1ccccn1	0	-4	69*	0.9	8	0.3
CCOC(=O)Cc1csc(NC(=O)COc2ccccc2)n1	-12	-5	28	0.5	55*	0.7
Cc1ccc(NC(=O)CCc2ccc(S(=O)(=O)N3CCOCC3)cc2)c(C)c1	-13	19	51*	0.3	65*	0.5
CC(C)C(=O)Nc1cccc(C(=O)Nc2nccs2)c1	34	-15	20	0.1	86*	0.8
O=C(CSc1nc2ccccc2[nH]1)c1ccco1	-23	4	65*	0.6	39	0.3
CCNC(=S)NNC(=O)C1CCCCC1	/	-10	-1	1	-2	1
